From PubChem BioAssay
A number with no mark means an inactive call.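 How the source made its calls: active means inhibition at or above 50% relative to wild type and mutant plate controls; inactive means inhibition below 50%.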

Assay: loss of swimming-algae plug formation – whole organism, Chlamydomonas reinhardtii, WT vs cilia-less mutant, absorbance, 96-well, primary screen (AID 463189);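 further: 0% = wild type cc124 cells in DMSO and 100% = ciliumless bld1 mutant cells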
Settings: Chlamydomonas reinhardtii gravitaxis, OD600 absorbance, 2 days; at 10 µM; hits give high values
For CCN(CC)CCOCCOC(=O)C1(c2ccccc2)CCCC1, the inhibition was 5.28%.
With CCCCOc1cc(CC2CNC(=O)N2)ccc1OC (stereo unspecified) the inhibition was 2.83%.
C=C1C(=O)O[C@@H]2[C@H]3O[C@]3(C)CCC=C(C)CC[C@@H]12 showed an inhibition of 4.91%.
In the case of N[C@@H](Cc1c[nH]c2ccccc12)C(=O)O, the inhibition is reported as 5.27%.
Molecule CC(C)(C(=O)O)c1ccc(C(O)CCCN2CCC(C(O)(c3ccccc3)c3ccccc3)CC2)cc1 (stereo unspecified) has an inhibition of -1.29%.
With Nc1ncnc2c1nc(Sc1ccc(Cl)cc1)n2C1OC2COP(=O)(O)O[C@@H]2[C@@H]1O (stereo partly specified) the inhibition was 9.99%.
In the case of CCCN1C[C@H](CSC)C[C@@H]2c3cccc4[nH]cc(c34)C[C@H]21, the inhibition is reported as 5.65%.
CN(C)CCOC(=O)COc1ccc(Cl)cc1 showed an inhibition of 5.22%.
c1ccc(-c2ccccn2)nc1 gave an inhibition of 1.35%.
In the case of CC(C)CN(C)c1nc(N)c(C(=O)N=C(N)N)nc1Cl, the inhibition is reported as -3.31%.
In the case of O=C1N=C(O)CN1/N=C/c1ccc(-c2ccc([N+](=O)[O-])cc2)o1, the inhibition is reported as 4.87%.
CCCCCCCCCCCCCCCCCC(=O)NCC(COP(=O)([O-])OCC[N+](C)(C)C)OCC (stereo unspecified) showed an inhibition of 9.71%.
Molecule CC1(NCC(O)COc2cccc3[nH]ccc23)CCC(C(C)(C)NC(=O)CBr)CC1 (stereo unspecified) has an inhibition of 5.45%.
In the case of NCCNC(=O)c1ncsc1-c1cccc(F)c1, the inhibition is reported as 0.32%.
Work on CC(C)(C)NCC(O)COc1nsnc1N1CCOCC1 (stereo unspecified) yielded an inhibition of -8.84%.
For N[C@@H](CCC(=O)N[C@H](CSN=O)C(=O)NCC(=O)O)C(=O)O, the inhibition was 3.12%.
